CYP2C19 act: increases human CYP2C19 enzyme activity; P33261; recombinant CYP2C19, luciferin-H EGE luminescence; stronger effect = higher value; 0 = fully inhibited enzyme, 1 = untreated enzyme; activation factor at 5 µM; 96,000 tested, under 10 active; AID 1025;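 active = activation factor of at least 2 at 5 µM in the primary screen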;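 also: 0 = wells with 2.5 mM tranylcypromine and 1 = vehicle-only wells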
CYP2C9 inh: blocks human cytochrome P450 2C9; CYP2C9 Supersomes, luciferin-H conversion, luminescence; inhibition, % at 5 µM; 96,000 tested, 20% active; AID 777;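 active = blocking of liver enzyme CYP2C9 beyond about 50% at 5 µM, limit read from the data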
Cav32 inh: human Cav3.2 channel inhibition, primary screen. O95180. B-score at 10 µM. AID 449739. 100,000 tested, 4% active. Cav3.2-expressing cells, Fluo-4 calcium fluorescence FDSS; stronger effect = lower value;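 active = single-dose well whose peak fluorescence ratio is a statistical outlier from its plate by either plate-standardised score or position-corrected B-score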
CYP2C19 inhib: inhibitors of human CYP2C19. 96,000 tested, 21% active. inhibition, % at 5 µM. CYP2C19 Supersomes, luciferin-H EGE luminescence, 30 min. AID 778;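 active = CYP2C19 inhibition above a set limit at 5 µM in the primary screen, cut at about 50% in these data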;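 also: plate controls were negative control wells for no effect and 2.5 mM tranylcypromine positive control for full effect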
CYP2C9 activ: increases human cytochrome P450 2C9 activity | P11712 | recombinant CYP2C9, luciferin-H conversion, luminescence; stronger effect = higher value; factor 1 = untreated enzyme, 0 = blocked | activation factor at 5 µM | 96,000 tested, 1.4% active | AID 1024;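 active = activation factor of 2 or more for CYP2C9 at a 5 µM dose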;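 also: 0 = sulfaphenazole-blocked wells and 1 = vehicle-only wells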
The depositor's hits bear a star; x = no result given. Most compounds without a hit are left out; they make up all but 27% or so of the library.

SMILES | CYP2C19 act | CYP2C9 inh | Cav32 inh | CYP2C19 inhib | CYP2C9 activ
CCOC(=O)c1cc(C(O)(C(F)(F)F)C(F)(F)F)c(/N=C/N(C)C)o1 | 1 | 8.7 | -2.66 | 3.6 | 0.9
COc1ccccc1CNC(=O)CC(C)C | 0.9 | -17.2 | 0.551 | 7.3 | 1.2
COc1ccc(NC(C)=O)cc1NC(=O)CSc1nc2ncccc2[nH]1 | 0.7 | 55.6* | 0.926 | 28.9 | 0.4
CC1=C(C(=O)OCC(C)C)C(c2ccc(F)cc2)NC(=O)N1 (centres undefined) | 0.1 | 29.0 | 0.563 | 89.5* | 0.7
Cc1ccc2cc(C(c3nnnn3C3CCCC3)N(Cc3ccco3)Cc3cccs3)c(=O)[nH]c2c1 (centres undefined) | 0.5 | 41.6 | -2.37 | 48.7 | 0.6
CCn1c(Sc2nc(C)nc3scc(-c4cccs4)c23)n[nH]c1=O | 0.4 | 58.3* | 0.263 | 57.0* | 0.4
COc1ccc(C(=O)NCc2ccccc2)cc1S(=O)(=O)N1CCCc2ccccc21 | 0.7 | 54.9* | -5.3* | 25.6 | 0.5
CC(C)c1ccc(NC(=S)NCc2cccs2)cc1 | 0.6 | 31.9 | -6.29* | 42.0 | 0.7
COc1ccccc1-c1ccc(Nc2cccc(C(C)=O)c2)nn1 | 0.2 | -49.3 | 0.405 | 79.9* | 1.5
Cc1ccccc1Cn1cc(NC(=O)c2noc3c2CC(C(C)(C)C)CC3)cn1 (centres undefined) | 1.1 | 12.4 | -1.95 | -5.3 | 0.9
COc1cc2c(cc1OC)C(=S)NC(C)(C)C2 | 0.9 | 16.2 | -0.129 | 14.4 | 0.8
O=S(=O)(CCc1nc2ccccc2o1)c1ccc2ccccc2c1 | 0.8 | -169.4 | -1.78 | 17.2 | 2.7*
Brc1ccc(-c2nnc3ccc(N4CCN(c5ccccc5)CC4)nn23)cc1 | 0.9 | 25.0 | -1.79 | 9.7 | 0.8
CCCCCCC1CC(C)(/C(C)=N/NC(N)=O)OC1=O (centres undefined) | 0.9 | 6.7 | -0.108 | 13.5 | 0.9
CC(C)OC(=O)c1cccnc1SCC(=O)N(C)c1ccccc1 | 0.3 | 33.9 | -0.696 | 68.6* | 0.7
O=C(C1CC(c2ccc(F)cc2)=NO1)N1CCCc2ccccc21 (centres undefined) | 0.5 | -137.6 | -1.42 | 52.1* | 2.4*
CC(=O)N1c2c(ccc3ccccc23)C(C)CC12CCCCC2 (centres undefined) | 0 | 93.3* | -3.22 | 98.0* | 0.1
CCn1c(SCC(=O)Nc2ccc(C(C)=O)cc2)nc2ccccc21 | 1.1 | -14.8 | 1.07 | -7.5 | 1.1
CCOC(=O)C1=C(C)NC(=O)NC1c1ccc(OCC(=O)Nc2ccccc2)c(OC)c1 (centres undefined) | 0.3 | 91.1* | -1.88 | 70.3* | 0.1
CCn1c(CNc2ccc(F)cc2)nnc1SCC(=O)N1CCCc2ccccc21 | 0.4 | -29.1 | -2.85 | 63.0* | 1.3
CCCCOCCCNC(=O)c1cccs1 | 0.6 | 22.3 | -1.06 | 35.4 | 0.8
Cc1ccc(C(=O)NCCSC2CCCCC2)cc1S(=O)(=O)Nc1ccccc1 | 0.7 | 27.8 | -3.84* | 31.6 | 0.7
COc1ccc(NC(=O)C2CCCN(S(=O)(=O)c3cnc[nH]3)C2)cc1 (centres undefined) | 0.6 | 61.9* | 1.19 | 37.1 | 0.4
Cc1ccc(-n2nc3c(c2NC(=O)c2c(-c4ccccc4Cl)noc2C)CSC3)cc1 | 0.8 | 37.4 | -6.01* | 22.2 | 0.6
Cc1ccc(-c2nnc(CSc3nnc(COc4cccc5ccccc45)n3-c3ccccc3)o2)cc1 | 0.7 | 58.9* | x | 30.5 | 0.4
SMILES | CYP2C19 act | CYP2C9 inh | Cav32 inh | CYP2C19 inhib | CYP2C9 activ
COc1ccc2[nH]c(=O)c(CN(Cc3nnnn3Cc3ccco3)C3CCCCC3)cc2c1 | 0.1 | 75.3* | 0.774 | 88.9* | 0.2
Cc1ccc(-c2csc3nnc(SCC(=O)N4CCN(Cc5ccccc5)CC4)n23)cc1 | 0.4 | 68.5* | 0.0864 | 56.8* | 0.3
Cc1cccc(OCCCn2c(CCNC(=O)C(C)C)nc3ccccc32)c1 | x | x | -1.14 | x | x
O=C(O)CS(=O)(=O)CC(=O)O | 1 | 13.6 | 0.341 | -2.7 | 0.9
CC1=Nc2ccccc2/C1=C/c1sc(=O)n(CC(=O)N2CCCC2)c1O | 0.6 | 20.6 | 0.907 | 39.1 | 0.8
O=C(CSc1nnc(-c2cnccn2)n1Cc1ccco1)c1ccccc1 | 0.7 | 37.9 | -0.00298 | 34.7 | 0.6
Cc1c(C#N)c(N=CN(C)C)c(C(=O)c2ccc(Br)cc2)n1-c1ccccc1 | 0.8 | 22.0 | -0.586 | 19.8 | 0.8
O=C1/C(=C/c2cccnc2)Oc2cc(OS(=O)(=O)c3ccc(Cl)cc3)ccc21 | 0.7 | 50.5* | 0.849 | 26.0 | 0.5
CCOC(=O)N1CCN(C(=O)CSc2nnc(COc3ccc(Cl)cc3)o2)CC1 | 1 | 24.2 | -3.25* | 3.1 | 0.8
CC(C)OCP(=O)(c1ccccc1)c1ccccc1 | 1 | 2.5 | 0.843 | 0.4 | 1
O=C(CN(C(=O)CNS(=O)(=O)c1ccccc1)C1CCCC1)NCc1ccco1 | 0.5 | 18.5 | -0.325 | 46.4 | 0.8
NC(=O)CSc1nc2c(sc3ccccc32)c(=O)n1CCCN1CCOCC1 | 0.8 | 4.7 | 1.48 | 16.3 | 1
COc1ccc(Nc2oc(COc3ccc(OC)cc3)nc2C#N)cc1 | x | x | -1.88 | x | x
CN(C)c1ccnc(Oc2ccc(C(C)(C)C)cc2)c1C#N | 1 | -6.7 | -0.132 | 4.1 | 1.1
Cc1oc(/N=C/c2ccc3c(c2)OCO3)c(C#N)c1C | 0.8 | 10.0 | -0.595 | 24.9 | 0.9
CC(C)n1c(C(=O)OCC(=O)NCc2ccc3c(c2)OCO3)cc2sccc21 | 0.6 | 86.2* | -3.26* | 41.8 | 0.1
CCOC(=O)CC(NC(=O)c1ccco1)c1ccccc1Cl (centres undefined) | 0.7 | 18.8 | -0.189 | 33.4 | 0.8
NC(=O)C1=C[C@H](C2CCCCC2)C[C@H](OCc2ccc(CO)cc2)O1 | x | x | 0.651 | x | x
COc1cccc(/C=N/NC(=O)CSc2nnc(C)n2-c2ccccc2)c1O | 1 | -5.2 | x | -4.6 | 1.1
CC1=C(C)CC(C(=O)NCc2ccc3c(c2)OCO3)C(C(=O)O)C1 (centres undefined) | 0.9 | 28.4 | 0.0785 | 8.4 | 0.7
Cc1ccc(S(=O)(=O)c2c(C)cc(C)nc2Cl)c(C)c1 | 0 | -84.9 | x | 99.7* | 1.8
N#CCCn1c(SCC(=O)NCc2ccco2)nc2ccccc21 | 0.6 | -32.4 | 0.0405 | 41.8 | 1.3
Cc1cc(C)c(S(=O)(=O)n2ccc(-c3ccc(OCCN(C)c4ccccn4)cc3)n2)c(C)c1 | 0.9 | 57.4* | -0.61 | 13.9 | 0.4
N#CCC(=O)N/N=C/c1ccc(OS(=O)(=O)c2ccccc2)cc1 | 0.8 | 8.5 | 0.00381 | 19.5 | 0.9
Cn1c(Cl)c(/C=N/OC(=O)c2ccc(Cl)cc2)c2ccccc21 | 1.1 | -105.4 | -0.178 | -9.6 | 2.1*
Cc1cc(C)n(-c2ncnc3sc4c(c23)CC(C)CC4)n1 (centres undefined) | 0.1 | 49.3 | -0.0172 | 88.1* | 0.5
O=C(NCCc1ccccc1)c1cccnc1N1CCCCCC1 | 0.3 | 60.7* | 0.613 | 72.4* | 0.4
O=C(NC1CC2CCC(C1)N2Cc1nnnn1Cc1ccco1)NC12CC3CC(CC(C3)C1)C2 (centres undefined) | 0.3 | 54.2* | -1.2 | 71.0* | 0.5
O=C(c1ccc(Cl)cc1)N1CCC(O)(CSc2ccc(Cl)cc2Cl)CC1 | 1 | 22.5 | -2.1 | -0.2 | 0.8

High-throughput results as filed in PubChem.
